28 compounds from PubChem BioAssay (Tox21) can be followed below.

Unmarked numbers belong to inactive results. Inconclusive results are not listed. Active and inactive are the calls of the source. Calls come from the whole dose curve; as a rule, active = well fitted curve in the direction sought with a large enough effect in the repeat runs; inconclusive = weak or mixed curves; inactive = no such curve, though single readings can be large; an effect the other way counts as inactive or inconclusive.

The nature of test [1]: qHTS RealTime-Glo MT Cell Viability Assay in HEK293 cells - 32 hour (AID 1224868). Note: top concentration of the series differs between compounds; nearly all actives have a fitted effect of over 50% in size. An outline of the steps: (§1)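 HEK293 cells were seeded at 600 cells/well together with NanoLuc luciferase and cell-permeant prosubstrate, preincubated 5 h at 37 C/5% CO2, then given compound in DMSO by pintool. Luminescence from viable-cell prosubstrate reduction was read repeatedly over 40 h.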
In general terms: Quantitative high-throughput screening tests each substance at several concentrations.

Test [2] in a line: qHTS RealTime-Glo MT Cell Viability Assay in HepG2 cells - 40 hour (AID 1224870). Note: nearly all actives have a fitted effect of over 50% in size. An outline of the steps:
(§2)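 Real-time viability: cells seeded at 600 per well together with NanoLuc and cell-permeant prosubstrate, compounds added after 5 h incubation. Luminescence tracked at 0, 8, 16, 24, 32 and 40 h of exposure.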

Test [3] is described as follows: A CellTox Green Cytotoxicity Assay to monitor cytotoxicity in HEK293 cells - 40 hour (AID 1224871). Note: nearly all actives have a fitted effect of over 45% in size. Note: potency is the fitted concentration of half-maximal effect. An outline of the steps: (§3)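 Seeding of HEK293 cells together with cytotoxicity dye preceded a 5 h incubation at 37 C/5% CO2. Test compounds in DMSO were then added and fluorescence monitored across 40 h.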
Test [4] in a line: qHTS RealTime-Glo MT Cell Viability Assay in HEK293 cells - 16 hour (AID 1224872). Note: top concentration of the series differs between compounds; nearly all actives have a fitted effect of over 50% in size. In short, it runs like this: as §1
Test [5] in a line: qHTS RealTime-Glo MT Cell Viability Assay in HepG2 cells - 8 hour (AID 1224873). Note: nearly all actives have a fitted effect of over 55% in size. An outline of the steps:
as §2

Test [6] can be described thus: qHTS RealTime-Glo MT Cell Viability Assay in HEK293 cells - 40 hour (AID 1224874). Note: nearly all actives have a fitted effect of over 50% in size. To be noted: RealTime-Glo luminescence, stronger effect = lower value. In short, it runs like this: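 Tox21 screen in HEK293 using RealTime-Glo MT chemistry, with cells and reagent co-dispensed. Luminescence proportional to viable cell number was captured at intervals during 40 h compound exposure at 37 C.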

The nature of test [7]: A CellTox Green Cytotoxicity Assay to monitor cytotoxicity in HepG2 cells - 16 hour (AID 1224876). Note: nearly all actives have a fitted effect of over 45% in size. Note: potency is the fitted concentration of half-maximal effect. In short, it runs like this:
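Nonlytic assay: viable cells exclude the dye, so fluorescence scales with cell death. HepG2 at 600 cells/well, compounds added after 5 h, signal read across 40 h.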

Test [8] in a line: qHTS RealTime-Glo MT Cell Viability Assay in HepG2 cells - 32 hour (AID 1224877). Note: nearly all actives have a fitted effect of over 55% in size. An outline of the steps:
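HepG2 cells were seeded at 600 cells/well together with NanoLuc luciferase and a cell-permeant prosubstrate, preincubated 5 h at 37 C/5% CO2, then pin-dosed with compounds in DMSO. Nonlytic luminescence from viable cells was read at each time point.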

Test [9] is described as follows: A CellTox Green Cytotoxicity Assay to monitor cytotoxicity in HEK293 cells - 24 hour (AID 1224875). Note: nearly all actives have a fitted effect of over 45% in size. Note: potency is the fitted concentration of half-maximal effect. An outline of the steps: as §3
Test [10] in a line: A CellTox Green Cytotoxicity Assay to monitor cytotoxicity in HEK293 cells - 0 hour (AID 1224869). Note: nearly all actives have a fitted effect of over 50% in size. An outline of the steps:
as §3
% is set by controls: 0 for no effect and ±100 for the full control effect.

Turning to `O=C(O)/C=C(\CC(=O)O)C(=O)O`, the compound was classed as inactive in test [1], in test [2], in [4], in test [5] and in [8]. The Potency result in [3] and in test [7] was “inactive” throughout. In test [6], the max response is 4.26%.
Turning to `CCC(C)SSC(C)CC` (centres undefined), the compound was called inactive in test [1], in test [2], in test [4], in [5] and in test [8]. For the same compound, the max response in [6] is 3.14%. In addition, the Potency result in test [9] and in test [7] was “inactive” throughout.
On to `C=COCCCCO`, for which the call in test [1], in test [2], in [5] and in test [8] was inactive. For the same compound, the Potency entry in [3], in [9] and in test [7] was “inactive” each time. Further, the max response in test [6] was -1.03%.
With `C/C(Cl)=C/CCl`, the outcome in [1], in test [2], in test [4], in test [5] and in test [8] was inactive. Moreover, the Potency entry in [3], in test [9] and in [7] was “inactive” each time. In addition, the max response in test [6] was 16%.
As for `CC(=O)Nc1ccc(S(=O)(=O)Nc2cc(C)on2)cc1`, the result in test [1], in test [2], in [5] and in test [8] was inactive. In addition, the Potency result in [3], in [9] and in [7] was “inactive” each time. In addition, the max response in test [6] is 0.358%.
Take `Cc1ccccc1OCC(=O)O`: the compound was called inactive in test [1], in test [2], in test [4], in test [5] and in test [8]. For the same compound, the max response in [6] was 3.48%. Also, the Potency result in test [9] and in test [7] was “inactive” each time.
`CCOC(=O)CN1CCCC1=O`: the call in [1], in test [4], in test [5] and in test [8] was inactive. Further, in test [6], the max response was 0.653%. Moreover, the Potency result in test [9] and in test [7] was “inactive” in each case.
On to `O=C1Nc2ccccc2C1=O`, for which the result in test [10], in test [2] and in [8] was inactive. Besides, the Potency entry in test [3], in test [9] and in test [7] was “inactive” in each case.
As for `CC1(C)CC(N)CC(C)(C)N1`, the result in test [1], in test [2], in test [5] and in test [8] was inactive. Besides, the Potency result in test [3] and in test [7] was “inactive” throughout. Also, in [6], the max response is 16.7%.
Regarding `NCC1CCC(C(=O)Oc2ccc(CCC(=O)O)cc2)CC1` (centres undefined), the compound was classed as inactive in test [1], in test [4], in test [5] and in test [8]. Moreover, the Potency result in test [3], in [9] and in test [7] was “inactive” each time. For the same compound, the max response in test [6] was 8.81%.
For the compound `Cc1nnc(C(=O)NC(C)(C)c2nc(C(=O)NCc3ccc(F)cc3)c(O)c(=O)n2C)o1`, the call in [2] and in [5] was inactive. In addition, the Potency entry in test [3], in test [9] and in [7] was “inactive” throughout. The max response in test [6] was 21.7%.
With `CC(C)C[P+](C)(CC(C)C)CC(C)C`, the compound was classed as inactive in test [1], in test [2], in test [4] and in test [5]. Besides, the max response in test [6] is -17.7%. In addition, in test [7], the Potency result was “inactive”.
Regarding `CCCOc1ccc(C(=O)OCCN(CC)CC)cc1N`, the compound was classed as inactive in test [1], in test [2], in test [5] and in test [8]. Moreover, in [6], the max response was 0.981%. The Potency result in [9] and in test [7] was “inactive” each time.
Regarding `CC(=O)/C=C/C=C1/C2CCC(C2)C1(C)C` (centres undefined), the outcome in test [1], in [2], in test [4] and in test [8] was inactive. Also, the Potency entry in test [3], in test [9] and in [7] was “inactive” in each case. Moreover, in test [6], the max response is -0.661%.
Turning to `N=C(N)N`, the result in test [1], in [4] and in test [8] was inactive. Besides, the Potency entry in [3], in test [9] and in test [7] was “inactive” each time. Moreover, the max response in test [6] was -0.588%.
Regarding `Cc1cc(C)c(C)c(C)c1`, the call in [1], in [2], in test [5] and in test [8] was inactive. Further, the Potency result in [3], in test [9] and in [7] was “inactive” in each case. In [6], the max response was -10%.
For the compound `COC(=O)c1c(C)cc(O)c(C)c1O`, the call in test [10], in test [5] and in test [8] was inactive. Besides, the Potency entry in [3], in test [9] and in test [7] was “inactive” in each case.
Take `C=CC(=O)OCC[N+](C)(C)C`: the outcome in test [1], in test [2], in [4] and in test [8] was inactive. The Potency entry in [3] and in test [7] was “inactive” throughout. The max response in test [6] was 10.3%.
For `COc1cnc(NS(=O)(=O)c2ccc(N)cc2)nc1`, the call in test [1], in test [4], in [5] and in [8] was inactive. The Potency result in test [3], in [9] and in [7] was “inactive” in each case. Further, the max response in test [6] was 3.91%.
`O=C(OOC(=O)c1ccccc1)c1ccccc1`: the outcome in test [10], in [2], in [5] and in test [8] was inactive. Moreover, the Potency entry in [3], in test [9] and in test [7] was “inactive” in each case.
In the case of `O=c1c(O)c(O)c1=O`, the result in [1], in [2], in test [4], in test [5] and in [8] was inactive. The Potency result in test [3] and in test [7] was “inactive” throughout. For the same compound, in test [6], the max response was -0.875%.
As to `CC(=O)c1ccc(O)c(C(N)=O)c1`, the outcome in test [1], in test [2], in [4], in test [5] and in test [8] was inactive. For the same compound, the Potency result in test [3] and in [7] was “inactive” in each case. For the same compound, the max response in test [6] is 2.03%.
Turning to `CCCCC(CC)CCC(CC(C)C)OS(=O)(=O)O` (centres undefined), the outcome in test [1], in test [2], in test [4], in [5] and in [8] was inactive. Further, the Potency result in [3] and in test [7] was “inactive” each time. The max response in [6] was -2.38%.
For the compound `CCN(CC)CC(=O)Oc1ccc(NC(C)=O)cc1`, the call in [10], in [2] and in test [8] was inactive. Also, the Potency entry in [3], in [9] and in [7] was “inactive” throughout.
Take `C=CC(=O)OCCOCCOCC`: the outcome in test [1], in test [2] and in test [5] was inactive. In addition, the Potency result in test [3], in [9] and in [7] was “inactive” throughout. The max response in [6] is 21.6%.
On to `CC(=O)c1ccc2ccc3ccccc3c2c1`, for which the compound was called inactive in test [10], in test [2], in test [5] and in [8]. The Potency entry in test [3], in test [9] and in [7] was “inactive” throughout.
With `CC(=O)c1c(C)cc(C(C)(C)C)cc1C`, the outcome in test [2] and in test [8] was inactive. Also, the Potency in [3] was 24.5 µM (active); in [9] it was 21.9 µM (active); in test [7] it was 38.9 µM (active).
`COC(=O)C(c1ccccc1Cl)N1CCc2sccc2C1` (centres undefined): the compound was classed as inactive in test [1], in test [4], in [5] and in [8]. For the same compound, the Potency result in test [3], in [9] and in test [7] was “inactive” in each case. In addition, the max response in test [6] was -3.35%.
